Assay outcomes deposited in PubChem BioAssay by Broad Institute.
Many of the other results were omitted from the sample, so hits are more common in it than they were.
IDE exosite inh = insulin-degrading enzyme (human) exo-site inhibition; purified IDE, FL-6b probe fluorescence polarization; stronger effect = lower value; 17,000 tested, 6.3% active; z-score at 20 µM; P14735; AID 1259349;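 active = z-score of -3 or lower, meaning strong loss of probe binding signal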;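 note: His-tagged human IDE residues 42-1019 made in E. coli with 30 nM FL-6b probe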
Target sequence (P14735 42-1019 limits assumed): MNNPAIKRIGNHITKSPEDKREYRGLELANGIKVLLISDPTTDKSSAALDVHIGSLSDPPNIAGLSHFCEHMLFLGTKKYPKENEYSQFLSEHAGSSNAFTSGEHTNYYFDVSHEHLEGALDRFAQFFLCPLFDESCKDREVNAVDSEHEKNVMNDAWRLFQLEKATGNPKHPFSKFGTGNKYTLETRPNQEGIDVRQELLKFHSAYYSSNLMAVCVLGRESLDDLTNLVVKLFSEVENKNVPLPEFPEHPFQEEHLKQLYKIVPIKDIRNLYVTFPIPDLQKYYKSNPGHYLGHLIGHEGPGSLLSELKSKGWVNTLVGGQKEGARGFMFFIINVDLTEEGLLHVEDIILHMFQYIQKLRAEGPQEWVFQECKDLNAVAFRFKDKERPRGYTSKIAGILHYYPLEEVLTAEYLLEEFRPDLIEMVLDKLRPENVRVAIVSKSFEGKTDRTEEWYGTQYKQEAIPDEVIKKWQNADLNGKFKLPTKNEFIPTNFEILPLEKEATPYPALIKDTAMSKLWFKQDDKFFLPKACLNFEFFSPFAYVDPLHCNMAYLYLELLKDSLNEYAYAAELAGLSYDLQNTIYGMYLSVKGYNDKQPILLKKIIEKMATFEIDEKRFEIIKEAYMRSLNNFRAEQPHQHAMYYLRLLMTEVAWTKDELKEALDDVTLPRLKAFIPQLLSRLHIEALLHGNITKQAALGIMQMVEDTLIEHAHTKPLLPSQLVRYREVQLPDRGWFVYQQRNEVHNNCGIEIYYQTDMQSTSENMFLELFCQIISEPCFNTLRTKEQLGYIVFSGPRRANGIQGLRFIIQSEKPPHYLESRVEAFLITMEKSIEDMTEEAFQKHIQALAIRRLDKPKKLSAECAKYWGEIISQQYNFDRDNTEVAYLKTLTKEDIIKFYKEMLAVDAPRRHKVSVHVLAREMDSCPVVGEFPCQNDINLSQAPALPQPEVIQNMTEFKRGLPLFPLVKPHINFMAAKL
Hits are given with their value; n = inactive.

SMILES	IDE exosite inh
COCC(=O)Nc1ccc2c(c1)C(=O)N(C)C[C@H](OC)[C@H](C)CN(C(=O)c1ccncc1)[C@H](C)CO2	n
C[C@H](CO)N1C[C@H](C)[C@@H](CN(C)S(=O)(=O)c2ccccc2F)Oc2ncc(/C=C/c3ccccc3)cc2C1=O	n
CCCNC(=O)N1CC(=O)N2[C@H](CO)[C@H](c3ccc(C#Cc4ccccc4)cc3)[C@@H]2C1	-9.6
COc1ccc(-c2ccc([C@@H]3[C@@H](CO)N4CCCCN(C(=O)NC(C)C)C[C@@H]34)cc2)cc1	-4.1
CCC(=O)N1[C@H](CO)[C@H](c2ccc(C3=CCCC3)cc2)[C@H]1CNCC1CCCC1	n
COc1ccccc1C#Cc1ccc([C@H]2[C@@H](CO)N3CCCCN(CCC(F)(F)F)C[C@@H]23)cc1	-6.9
O=C(CC1CC1)N1CC(=O)N2[C@H](CO)[C@H](c3ccc(C#Cc4ccc(F)cc4)cc3)[C@H]2C1	n
COc1cccc(-c2ccc([C@@H]3[C@H]4CN(Cc5cncnc5)CCCCN4[C@H]3CO)cc2)c1	-3.94
COCC(=O)NC[C@@H]1N[C@@H](CO)[C@H]1c1ccc(C2=CCCCC2)cc1	n
COc1ccc2c3c(n(C)c2c1)[C@@H](CO)N(Cc1cc(F)ccc1F)CC31CN(C(=O)C2CC2)C1	n
Cc1cccc(-c2ccc([C@H]3[C@H]4CN(C(=O)c5cccnc5)CCCCN4[C@H]3CO)cc2)c1	n
Cc1ccccc1S(=O)(=O)N1CCCCN2[C@H](CO)[C@H](c3ccc(-c4cncnc4)cc3)[C@H]2C1	n
Fc1cccc(CN2C[C@@H]3N[C@H](C2)C3c2ccc(/C=C/c3ccccc3)cc2)c1 (stereo not given in full)	n
CN1C(=O)c2cc(NC(=O)C3CCOCC3)ccc2OC[C@H]2O[C@H](CC(=O)NCC3CCCCC3)CC[C@@H]21	n
CC(=O)N1CC(=O)N2[C@H](C1)[C@H](c1ccc(C#Cc3cccnc3)cc1)[C@@H]2CO	n
CCS(=O)(=O)Nc1ccc2c(c1)C(=O)N(C)[C@H]1CC[C@@H](CC(=O)N3CCN(C)CC3)O[C@H]1CO2	n
COc1cccc(-c2ccc([C@@H]3[C@@H](CO)N4C(=O)CN(C(=O)c5cccnc5)C[C@@H]34)cc2)c1	-3.73
COc1cccc(C#Cc2ccc([C@H]3[C@@H](CO)N4C(=O)CN(C(C)=O)C[C@H]34)cc2)c1	-7.89
Cc1cccc(-c2ccc([C@@H]3[C@H](CO)N4CCCCN(C(=O)c5cccnc5)C[C@@H]34)cc2)c1	n
CCC(=O)N1[C@H](CO)[C@@H](c2ccccc2)[C@@H]1CN(C(C)C)S(C)(=O)=O	n
Cc1ccccc1S(=O)(=O)N1C[C@H](O)COC[C@@H]2O[C@@H](CC(=O)N3CCCCC3)CC[C@H]21	n
CS(=O)(=O)N1CCCCN2[C@H](C1)[C@H](c1ccc(Br)cc1)[C@@H]2CO	n
O=C(C[C@@H]1CC[C@H]2[C@@H](COC[C@@H](O)CN2Cc2cccc(Cl)c2)O1)NCc1cccc(F)c1	n
CO[C@H]1CN(C)C(=O)c2ccc(NC(C)=O)cc2OC[C@@H](C)N(C(=O)c2cnccn2)C[C@@H]1C	n
CN(C)CC#Cc1ccc([C@H]2[C@@H](CO)N3CCCCN(S(=O)(=O)c4ccccc4F)C[C@H]23)cc1	n
SMILES	IDE exosite inh
Cc1ccccc1-c1ccc([C@H]2[C@@H](CO)N3C(=O)CN(C(=O)Nc4ccc(F)cc4)C[C@H]23)cc1	-21
O=C1CN(Cc2ccc(F)cc2)C[C@@H]2[C@H](c3ccc(-c4cccnc4)cc3)[C@@H](CO)N12	n
CC(C)NC(=O)N1CCCCN2[C@H](CO)[C@@H](c3ccc(C#Cc4ccccc4)cc3)[C@@H]2C1	-7.5
CC(C)C#Cc1ccc([C@H]2[C@@H](CO)N3C(=O)CN(S(=O)(=O)c4ccccc4)C[C@H]23)cc1	n
O=C(c1ccncc1)N1CC(=O)N2[C@H](C1)[C@H](c1ccc(C#CCC3CCCC3)cc1)[C@@H]2CO	n
Cn1cnc(S(=O)(=O)N2CCCCN3[C@H](C2)[C@@H](c2ccc(-c4ccccc4)cc2)[C@@H]3CO)c1	n
COC(=O)c1ccc(CN2CC(=O)N3[C@H](CO)[C@H](c4ccc(-c5ccccc5)cc4)[C@H]3C2)cc1	n
COc1cccc(S(=O)(=O)N2C[C@@H]3N[C@H](C2)C3c2ccc(-c3ccccc3F)cc2)c1 (stereo not given in full)	n
Cn1cnc(S(=O)(=O)N2CCCCN3[C@H](C2)[C@@H](c2ccc(-c4ccc(F)cc4)cc2)[C@@H]3CO)c1	n
O=C(c1ccncc1)N1CCCCN2[C@H](C1)[C@H](c1ccc(-c3ccccc3)cc1)[C@@H]2CO	n
O=S(=O)(c1ccccc1)N1CCCCN2[C@@H](CO)[C@H](c3ccc(-c4ccccc4)cc3)[C@@H]2C1	n
CO[C@H]1CC[C@H]2CCOc3ccc(C#N)cc3C(=O)N(C)[C@@H](C)C(=O)N(C)C[C@H]1O2	n
COCC(=O)N1CCCCN2[C@H](CO)[C@H](c3ccc(-c4ccc(OC)cc4)cc3)[C@@H]2C1	n
C[C@@H](O)C#Cc1ccc([C@H]2[C@@H](CO)N3CCCCN(S(=O)(=O)c4ccccc4)C[C@H]23)cc1	n
Cc1cccc(-c2ccc([C@H]3[C@@H](CO)N4CCCCN(CCC(F)(F)F)C[C@H]34)cc2)c1	-3.6
COc1ccc(C#Cc2ccc([C@H]3[C@H](CO)N4C(=O)CN(C(=O)NC(C)C)C[C@@H]34)cc2)cc1	n
O=C(C[C@H]1CC[C@@H]2[C@H](COC[C@@H](O)CN2CCC(F)(F)F)O1)NCc1ccc2c(c1)OCO2	n
COc1ccc(-c2ccc([C@@H]3[C@H](CO)N4C(=O)CNC[C@@H]34)cc2)cc1	n
O=C(C[C@H]1C[C@H]2c3cc(NS(=O)(=O)c4ccc(F)cc4)ccc3O[C@H]2[C@@H](CO)O1)N1CCc2ccccc2C1	n
CCC(=O)N1CCCCN2[C@H](CO)[C@@H](c3ccc(C#Cc4ccccc4)cc3)[C@H]2C1	-3.89
CCCC#Cc1ccc([C@@H]2[C@@H](CO)N3CCCCN(CC4CCOCC4)C[C@H]23)cc1	n
COc1ccc(NC(=O)N(C)C[C@H]2OCc3ccccc3-c3ccccc3C(=O)N([C@@H](C)CO)C[C@@H]2C)c(OC)c1	n
C[C@@H]1CCCCO[C@@H](CN(C)C(=O)Nc2ccc3c(c2)OCO3)[C@H](C)CN([C@@H](C)CO)C(=O)c2cc(NS(=O)(=O)c3ccc(F)cc3)ccc2O1	n
COc1ccc(C#Cc2ccc([C@@H]3[C@@H](CO)N4C(=O)CN(C(=O)NC(C)C)C[C@H]34)cc2)cc1	n
CCCC#Cc1ccc([C@H]2[C@H](CO)N3C(=O)CN(C(=O)c4cccnc4)C[C@@H]23)cc1	n
SMILES	IDE exosite inh
CC(C)C#Cc1ccc([C@H]2[C@H](CO)N3C(=O)CN(C(=O)c4ccccn4)C[C@@H]23)cc1	n
O=C(NC1CCCCC1)N1CC(=O)N2[C@H](CO)[C@@H](c3ccc(-c4cccc(F)c4)cc3)[C@H]2C1	n
O=C(NC[C@H]1N[C@@H](CO)[C@H]1c1ccc(-c2ccc(F)cc2)cc1)c1ccccn1	n
Cc1ccccc1-c1ccc([C@H]2[C@@H](CO)N3CCCCN(S(=O)(=O)c4cn(C)cn4)C[C@@H]23)cc1	-3.44
O=C(c1cccnc1)N1CCCCN2[C@H](CO)[C@@H](c3ccc(C#Cc4ccccn4)cc3)[C@@H]2C1	n
CN1C(=O)c2cc(NC(=O)Cc3cccs3)ccc2OC[C@H]2O[C@H](CC(=O)N[C@H]3CCN(Cc4ccccc4)C3)CC[C@@H]21	n
N#C[C@@H]1[C@H](c2ccc(C#Cc3ccccc3F)cc2)[C@H](CO)N1C(=O)c1cccnc1	n
O=C(C[C@@H]1CC[C@@H]2NC[C@H](O)COC[C@H]2O1)NCc1ccc2c(c1)OCO2	n
CCc1cnc(N2[C@H](C#N)[C@H](c3ccc(C#CC(C)C)cc3)[C@H]2CO)s1	n
